From ChEMBL document CHEMBL3433997, “St. Jude Leishmania screening dataset” (2016) come the findings set out here.

SMILES strings stand for the structures.

The term inhibition denotes the drop in the measured response relative to a control, in per cent.

Holding throughout (assay type): functional
The target of test [1] is Solute carrier family 2, facilitated glucose transporter member 1 (Homo sapiens) (UniProt P11166). The test can be described thus: ST_JUDE_LEISH: Cytotoxicity at 2uM final concentration against transgenic Leishmania Mexicana promastigotes LmGLUT1 that are glucose transport deficient and complemented with the human glucose transporter GLUT1. Activity is measured by DNA content using SYBR green in vitro.

The target of test [2] is Hexose transporter 1 (Plasmodium falciparum) (UniProt O97467). The test can be described thus: ST_JUDE_LEISH: Cytotoxicity at 2uM final concentration against transgenic Leishmania Mexicana promastigotes LmPfHT that are glucose transport deficient and complemented with the Plasmodium falciparum hexose transporter. Activity is measured by DNA content using SYBR green in vitro.

Test [3] addresses Glucose transporter (Leishmania mexicana) (UniProt O61059). The test can be described thus: ST_JUDE_LEISH: Cytotoxicity at 2uM final concentration against transgenic Leishmania Mexicana promastigotes LmGT2 that are glucose transport deficient and complemented with the L. Mexicana glucose transporter 2. Activity is measured by DNA content using SYBR green in vitro.

Sequence of Solute carrier family 2, facilitated glucose transporter member 1 (Homo sapiens) (P11166 whole entry): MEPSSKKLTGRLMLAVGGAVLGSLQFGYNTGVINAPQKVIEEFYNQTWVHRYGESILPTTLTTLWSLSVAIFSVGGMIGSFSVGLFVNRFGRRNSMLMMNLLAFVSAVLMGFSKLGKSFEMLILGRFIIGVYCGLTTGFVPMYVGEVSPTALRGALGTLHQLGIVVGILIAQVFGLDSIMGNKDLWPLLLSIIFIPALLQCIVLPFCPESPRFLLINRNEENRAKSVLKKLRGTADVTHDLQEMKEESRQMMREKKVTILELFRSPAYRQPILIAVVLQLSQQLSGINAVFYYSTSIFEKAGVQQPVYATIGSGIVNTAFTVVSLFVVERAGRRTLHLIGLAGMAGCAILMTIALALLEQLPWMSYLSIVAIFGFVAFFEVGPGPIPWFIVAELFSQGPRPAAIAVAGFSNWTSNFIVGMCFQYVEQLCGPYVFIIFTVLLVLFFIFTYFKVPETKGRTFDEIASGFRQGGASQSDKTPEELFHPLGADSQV

`Cn1nc(-c2ccc(CN[C@@H]3CCc4ccc(O)cc43)cc2)c2cnc(NC3CCCC3)nc21`: the results for the inhibition in test [1], in test [2] and in test [3] were 0.66%, -1.03% and -0.55%, respectively.

`CNc1ccc(CNCc2ccc(-c3ccc(-c4nc5cc(F)ccc5[nH]4)cc3)cc2)cc1`: the results for the inhibition in test [1], in test [2] and in test [3] were 3.2%, -0.46% and -0.33%, respectively.

Take `O=C(Nc1ccc([N+](=O)[O-])cc1)c1nn(-c2ccccc2)cc1/N=C/c1cccc(O)c1`: the inhibition is -0.62% in test [1], -1.47% in test [2] and -1.45% in test [3].

Take `CN(C)c1ccc(C=CC(=O)NC(=O)c2ccccc2O)cc1`: the inhibition in test [1] amounted to 3.19%; in test [2], 2.19%; in test [3], 1.56%.

For `CC(O)C(C)(CO)NCc1ccc2c3c(cccc13)-c1ccccc1-2` (stereo not given), the inhibition in test [1] was determined as 15.7%; in test [2], 11.2%; in test [3], 5.35%.

For the molecule `Cc1cc2nc(-c3ccc(C(=O)NCc4cccc(F)c4)cc3)[nH]c2cc1C`, the inhibition in test [1] is -0.23%; in test [2] it was 0.73%; in test [3], -1.73%.

With `CN(C)CCCn1c(C(=O)OC(c2ccccc2)c2ccccc2)cc2cc(OCc3ccccc3)ccc21`, the results for the inhibition in test [1], in test [2] and in test [3] were -0.72%, 0.08% and -2.32%, respectively.

Take `CC(C)(C)c1nn(-c2ccccc2)c2[nH]c(=O)c(CNCc3ccc4c(c3)OCO4)cc12`: the inhibition stood at 6.79% in test [1], 3.28% in test [2] and 3.39% in test [3].

Regarding `CC(C)(C)CNc1noc(-c2sccc2Br)n1`, the inhibition in test [1] is -0.27%; in test [2], -0.43%; in test [3], -0.7%.

Take `COc1ccc2nccc([C@@H](O)CN3CCC(NCCOc4ccc(F)cc4F)CC3)c2c1`: the inhibition in test [1] is 7.55%; in test [2] it was 6.58%; in test [3], -1.61%.

For `Cc1cc2c(/C=C/C(=O)NC3CCC(CCN4CCc5ccc(C#N)cc5CC4)CC3)cccc2[nH]1` (stereo not given), the inhibition in test [1] amounted to 4%; in test [2] it was 4.14%; in test [3], 3.25%.

In the case of `Nc1nccc2ccc(-c3cccnc3)cc12`, the inhibition in test [1] was 3.94%; in test [2], 5.14%; in test [3], 4.83%.

In the case of `c1cc(CN2CCCCC2)cc(-c2cccc(-c3nc4ccccc4[nH]3)c2)c1`, the values for the inhibition in test [1], in test [2] and in test [3] were 1.27%, 2.94% and -0.15%, respectively.

Take `Cc1cccc2nc(-c3cccc(-c4cccc(NC(=O)c5csnn5)c4)c3)[nH]c12`: the inhibition is 4.92% in test [1], 1.69% in test [2] and -0.76% in test [3].

With `COc1ccc(-c2csc3ncnc(Cl)c23)cc1OC`, the values for the inhibition in test [1], in test [2] and in test [3] were 3.91%, 3.53% and -0.23%, respectively.

In the case of `COc1cc(C(C)C)ccc1C1CCN(CCCCNC(=O)c2ccc(NC(=O)c3ccc(Cl)cc3)cc2)CC1`, the inhibition worked out at 4.4% in test [1], 6.6% in test [2] and 3.65% in test [3].

In the case of `COc1nc2c(N3CCN(CCNCc4ccc5c(n4)NC(=O)CS5)CC3)ccnc2cc1F`, the inhibition was 0.45% in test [1], -0.85% in test [2] and 0.49% in test [3].

`Cc1cccc2nc(-c3ccc(-c4ccc(CNCCNC(=O)c5ccnn5C)cc4)cc3)[nH]c12`: the inhibition in test [1] is -0.55%; in test [2] it was 1.46%; in test [3], -2.49%.

For `O=C(Nc1ccccc1)N(Cc1ccccc1-c1cccc(CNCc2ccc3c(c2)OCO3)c1)C1CCN(Cc2ccccc2)CC1`, the inhibition in test [1] was -2.93%; in test [2], -2.6%; in test [3], -2.56%.

As to `Cc1cc(N[C@@H](Cc2ccccc2)C(=O)NCCCOC(C)C)nc(NCCc2ccc(F)cc2)n1`, the inhibition came out at 5.75% in test [1], 2.58% in test [2] and 0.38% in test [3].

For the molecule `CNCCNCc1ccc(-c2ccc(-c3nc4ccccc4[nH]3)s2)cc1`, the inhibition in test [1] was determined as 3.78%; in test [2], 4.5%; in test [3] it was 3.75%.

On to `Cc1cc(Nc2ccc(Cl)c(Cl)c2)n2nc(C)nc2n1`, for which the results for the inhibition in test [1], in test [2] and in test [3] were -1.71%, -1.26% and 0.04%, respectively.

As to `O=C(Nc1cccc2ccccc12)N1CCc2cc3nccc(N4CCN5CCC[C@H]5C4)c3cc21`, the inhibition was determined as 5.08% in test [1], 2.82% in test [2] and 4.23% in test [3].

For `COc1ccc(NC(=O)c2ccc(OCCCCCCCOc3ccc(C(=O)Nc4ccc(OC)c(N5CCN(C)CC5)c4)cc3)cc2)cc1N1CCN(C)CC1`, the inhibition in test [1] is 0.98%; in test [2], 0.63%; in test [3], 1.11%.

Regarding `COc1ccc2c(=O)c3ccc(OC)cc3[nH]c2c1`, the inhibition was 1.08% in test [1], -2.12% in test [2] and -0.67% in test [3].

Turning to `O=C(NCCCCN1CCC(c2ccc3c(c2OC(=O)c2ccc(NC(=O)c4ccc(Cl)cc4)cc2)CCCC3)CC1)c1ccc(NC(=O)c2ccc(Cl)cc2)cc1`, the inhibition stood at 3.25% in test [1], 0.15% in test [2] and 3.18% in test [3].

Turning to `Cc1cc(NC(=O)NCCN2CCC(NS(=O)(=O)c3ccccc3F)CC2)c2ccccc2n1`, the figures for the inhibition in test [1], in test [2] and in test [3] were 1.57%, 2.12% and 0.24%, respectively.

For `O=C(Nc1cccc(-c2cccc(-c3ccc(F)cc3)n2)c1)c1ccc([N+](=O)[O-])o1`, the inhibition turned out to be 9.83% in test [1], 11.4% in test [2] and 1.35% in test [3].

In the case of `COc1cc(C)nc2ccc(NC(=O)c3cc([N+](=O)[O-])cc([N+](=O)[O-])c3)cc12`, the inhibition in test [1] turned out to be 2.43%; in test [2], 0.24%; in test [3] it was 3.33%.

Consider `O=C(c1cc(C(=O)Nc2ccccc2F)c(=O)n(-c2ccccc2F)c1)c1cc(Cl)ccc1O`, for which the inhibition was 1.31% in test [1], -0.63% in test [2] and -2.18% in test [3].

On to `COc1ccc(NC(=O)NC2CCN(CCCCCNC(=O)/C=C/c3ccc(Cl)c(Cl)c3)C2)c(OC)c1` (stereo not given), for which the results for the inhibition in test [1], in test [2] and in test [3] were -1.78%, -1.48% and 2.83%, respectively.

On to `CCCCCCn1c(Sc2ccc(C#N)c([N+](=O)[O-])c2)nnc1-c1cc(OC)cc(OC)c1`, for which the figures for the inhibition in test [1], in test [2] and in test [3] were 5.8%, 6.04% and 4.53%, respectively.

As to `CCn1nc(C(=O)NC2CCOc3ccccc32)c2ccccc2c1=O` (stereo not given), the inhibition in test [1] was -1.12%; in test [2] it was -0.92%; in test [3] it was -3.49%.

For the molecule `C(=NN=c1cc[nH]c2ccccc12)c1ccncc1`, the inhibition in test [1] was 3.99%; in test [2], 4.32%; in test [3], 3.95%.

In the case of `COc1ccc2ncc(C#N)c(CCN3CCC(NCc4cnc5c(c4)OCCO5)CC3)c2n1`, the inhibition worked out at 11.4% in test [1], 15.9% in test [2] and 6.56% in test [3].
